Results as given in PubChem BioAssay (NCATS).
Records with an inconclusive call do not appear. A call without a number means that no potency is given here. Values without a mark were called inactive. Calls of active or inactive are those of the source. The call rests on the fitted dose curve; in most records, active means well fitted curve in the direction sought with a large enough effect; inconclusive means small, poorly fitted or top-dose-only effect, or another doubt; inactive means no such curve, though single readings can be large; an effect the other way counts as inactive or inconclusive.

Experiments:
[1] = biological target: Rap guanine nucleotide exchange factor 3 (Homo sapiens) (UniProt O95398); experiment: Confirmatory qHTS for antagonist of cAMP-regulated guanine nucleotide exchange factor 3 (EPAC1) (AID 1645880); further: nearly all actives have a fitted effect of over 55% in size; further: potency means the concentration at half of the fitted maximal effect
How it was run: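 Released BODIPY-GDP fluoresces less than Rap1-bound BODIPY-GDP; the signal is followed at 480/540 nm at 5-min intervals over 30 min, after 5 min at room temperature. Reactions contain 100 nM EPAC1, 250 nM RAP1B-BODIPY-GDP and 50 uM GDP; results are normalized to ATA and DMSO.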

[2] = biological target: Rap guanine nucleotide exchange factor 3 (Homo sapiens) (UniProt O95398); experiment: Confirmatory qHTS for agonist of cAMP-regulated guanine nucleotide exchange factor 3 (EPAC1) (AID 1645881); further: nearly all actives have a fitted effect of over 75% in size; further: potency means the concentration at half of the fitted maximal effect;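 on activation: EPAC1 catalysed release of BODIPY-GDP from Rap1B seen as fluorescence loss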
[3] = biological target: Rap guanine nucleotide exchange factor 4 (Homo sapiens) (UniProt Q8WZA2); experiment: Confirmatory qHTS for agonist of cAMP-regulated guanine nucleotide exchange factor 4 (EPAC2) (AID 1645884);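 further: nucleotide exchange releases bodipy-GDP from Rap1 and this lowers its fluorescence; nearly all actives have a fitted effect of over 65% in size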; further: potency means the concentration at half of the fitted maximal effect
[4] = biological target: Rap guanine nucleotide exchange factor 4 (Homo sapiens) (UniProt Q8WZA2); experiment: Confirmatory qHTS for antagonist of cAMP-regulated guanine nucleotide exchange factor 4 (EPAC2) (AID 1645885); further: nearly all actives have a fitted effect of over 25% in size; further: potency means the concentration at half of the fitted maximal effect
[5] = biological target: Rap guanine nucleotide exchange factor 3 (Homo sapiens) (UniProt O95398); experiment: Counterscreen qHTS for antagonist of cAMP-regulated guanine nucleotide exchange factor 3 (EPAC1) (AID 1645888)
How it was run: (§1)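 Rap1B–BODIPY-GDP (250 nM) with 50 uM GDP; compounds pin-transferred to 9.74 nM–152 uM final (activator) or from 7.32 nM upwards (inhibitor). Fluorescence Ex/Em 480/540 nm read at 5 and 30 min, then after adding cAMP or buffer, at room temperature.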

[6] = biological target: Rap guanine nucleotide exchange factor 3 (Homo sapiens) (UniProt O95398); experiment: Counterscreen qHTS for agonist of cAMP-regulated guanine nucleotide exchange factor 3 (EPAC1) (AID 1645889); further: nearly all actives have a fitted effect of over 40% in size; further: potency means the concentration at half of the fitted maximal effect
How it was run: as §1

Sequence of Rap guanine nucleotide exchange factor 4 (Homo sapiens) (Q8WZA2 whole entry, looked up): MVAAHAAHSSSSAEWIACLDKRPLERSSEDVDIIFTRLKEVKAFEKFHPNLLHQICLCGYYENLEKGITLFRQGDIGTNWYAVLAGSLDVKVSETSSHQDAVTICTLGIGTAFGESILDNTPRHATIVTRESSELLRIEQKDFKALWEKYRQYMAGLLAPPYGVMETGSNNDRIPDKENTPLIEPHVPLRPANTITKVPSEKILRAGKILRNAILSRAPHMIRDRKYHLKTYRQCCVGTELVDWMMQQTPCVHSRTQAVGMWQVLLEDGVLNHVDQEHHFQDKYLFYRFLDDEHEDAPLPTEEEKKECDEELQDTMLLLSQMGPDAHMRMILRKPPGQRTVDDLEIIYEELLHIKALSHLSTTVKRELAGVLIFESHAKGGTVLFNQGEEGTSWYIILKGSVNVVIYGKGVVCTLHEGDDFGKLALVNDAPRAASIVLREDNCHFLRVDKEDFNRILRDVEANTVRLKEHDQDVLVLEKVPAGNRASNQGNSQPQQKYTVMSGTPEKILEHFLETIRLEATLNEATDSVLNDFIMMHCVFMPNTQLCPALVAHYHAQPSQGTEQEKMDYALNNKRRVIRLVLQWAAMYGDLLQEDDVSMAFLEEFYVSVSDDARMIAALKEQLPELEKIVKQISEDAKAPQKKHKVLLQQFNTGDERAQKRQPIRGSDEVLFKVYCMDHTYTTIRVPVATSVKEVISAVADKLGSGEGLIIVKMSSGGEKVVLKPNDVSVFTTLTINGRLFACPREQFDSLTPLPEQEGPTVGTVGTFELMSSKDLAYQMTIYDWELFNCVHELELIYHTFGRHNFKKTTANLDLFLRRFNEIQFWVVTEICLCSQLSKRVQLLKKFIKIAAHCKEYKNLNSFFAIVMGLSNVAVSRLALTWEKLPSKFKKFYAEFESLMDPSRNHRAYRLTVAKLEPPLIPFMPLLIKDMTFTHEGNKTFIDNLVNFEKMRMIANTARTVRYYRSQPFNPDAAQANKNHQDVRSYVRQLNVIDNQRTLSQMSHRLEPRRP
Sequence of Rap guanine nucleotide exchange factor 3 (Homo sapiens) (O95398 whole entry, looked up): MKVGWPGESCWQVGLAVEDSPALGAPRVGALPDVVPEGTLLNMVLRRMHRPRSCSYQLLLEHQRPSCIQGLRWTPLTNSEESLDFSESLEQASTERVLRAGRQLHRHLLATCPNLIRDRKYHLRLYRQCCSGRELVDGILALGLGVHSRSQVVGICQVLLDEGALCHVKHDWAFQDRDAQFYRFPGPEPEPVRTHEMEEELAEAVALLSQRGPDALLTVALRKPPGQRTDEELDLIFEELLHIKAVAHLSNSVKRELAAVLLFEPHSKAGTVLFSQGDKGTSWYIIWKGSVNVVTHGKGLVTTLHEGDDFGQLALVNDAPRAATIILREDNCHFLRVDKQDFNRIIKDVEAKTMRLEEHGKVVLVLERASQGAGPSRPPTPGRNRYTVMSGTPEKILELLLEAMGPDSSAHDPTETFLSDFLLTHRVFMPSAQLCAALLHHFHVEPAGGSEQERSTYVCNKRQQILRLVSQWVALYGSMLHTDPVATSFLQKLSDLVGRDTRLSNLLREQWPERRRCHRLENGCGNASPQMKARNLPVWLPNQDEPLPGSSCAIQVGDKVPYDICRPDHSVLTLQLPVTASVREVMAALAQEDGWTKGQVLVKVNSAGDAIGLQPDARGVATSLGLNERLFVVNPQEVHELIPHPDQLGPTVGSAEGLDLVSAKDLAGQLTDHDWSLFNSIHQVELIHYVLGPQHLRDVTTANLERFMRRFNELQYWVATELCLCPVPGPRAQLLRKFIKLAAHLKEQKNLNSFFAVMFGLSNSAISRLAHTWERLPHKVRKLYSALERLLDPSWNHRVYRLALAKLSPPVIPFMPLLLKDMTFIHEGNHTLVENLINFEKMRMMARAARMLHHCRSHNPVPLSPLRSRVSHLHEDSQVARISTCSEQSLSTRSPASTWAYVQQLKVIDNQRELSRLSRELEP

| Structure (SMILES) | Potency [1] | Potency [2] | Potency [3] | Potency [4] | Potency [5] | Potency [6] | outcome [4] | activation [3] | activity change, negative = inhibition [5] | activation [6] |
| --- | --- | --- | --- | --- | --- | --- | --- | --- | --- | --- |
| CCOC(=O)C1CCCN(c2c(NCCN3CCCCC3C)c(=O)c2=O)C1 (stereo not given) | inactive | inactive | inactive | inactive | inactive | inactive | – | – | – | – |
| CC1CCCCC1Nc1nc2ccc(Cl)cc2n2cnnc12 (stereo not given) | inactive | inactive | inactive | inactive | inactive | inactive | – | – | – | – |
| COc1ccc(Br)cc1CNC(=O)c1ccc2nc(C(C)C)oc2c1 | inactive | inactive | inactive | – | inactive | inactive | inactive [at 12.7 µM] | – | – | – |
| COC(=O)CSc1nc2c(c(=O)n(C)c(=O)n2C)n1CCCc1ccccc1 | inactive | inactive | – | inactive | – | – | – | 4.31% [at 17.1 µM, percent relative to cAMP agonist control] | -3.64% [at 30.8 µM] | 0.96% [at 30.8 µM] |
| CC1(C)CC(=O)C2=C(C1)c1c(ccc3ccccc13)NC2c1cc([N+](=O)[O-])cc([N+](=O)[O-])c1O (stereo not given) | 9.53 µM (active) | inactive | inactive | 26.9 µM (active) | inactive | inactive | – | – | – | – |
| COc1cccc(/C=C2\SC(=S)N(NS(=O)(=O)c3ccccc3)C2=O)c1OC | 33.8 µM (active) | inactive | inactive | 37.9 µM (active) | inactive | inactive | – | – | – | – |
| Nc1ncnc2c1nc(Br)n2[C@@H]1O[C@@H]2COP(=O)(O)O[C@H]2[C@H]1O | 5.36 µM (active) | 7.08 µM (active) | 2.24 µM (active) | inactive | inactive | inactive | – | – | – | – |
| COc1nc(C)cc(C)c1S(=O)(=O)c1ccccc1C | inactive | inactive | inactive | inactive | inactive | inactive | – | – | – | – |
| Cc1c(CCC(=O)O)c(=O)oc2cc(OCc3ccc(Br)cc3)ccc12 | inactive | inactive | inactive | inactive | inactive | inactive | – | – | – | – |
| CC(NC(=O)c1cc(S(=O)(=O)N2CCOCC2)ccc1N1CCCC1)c1ccc(Cl)c(Cl)c1 (stereo not given) | inactive | inactive | inactive | inactive | inactive | inactive | – | – | – | – |
| O=C(COC(=O)c1c2c(nc3ccccc13)/C(=C/c1ccco1)CC2)NC1CCCC1 | 30.1 µM (active) | inactive | inactive | inactive | inactive | inactive | – | – | – | – |
| CCOC(=O)C1CCN(C(=O)c2cccc(S(=O)(=O)N(CC)c3ccccc3)c2)CC1 | inactive | inactive | inactive | inactive | inactive | inactive | – | – | – | – |
| Cc1ccc(CNC(=O)c2ccc3c(=O)[nH]c4c(C(=O)NCC5CCCO5)sc(=S)n4c3c2)cc1 (stereo not given) | 84.9 µM (active) | inactive | inactive | inactive | inactive | inactive | – | – | – | – |
| Nc1nnc(-c2cccc(F)c2)s1 | inactive | inactive | inactive | inactive | inactive | inactive | – | – | – | – |
| CCOc1cccc(CC(=O)NCc2ccc3c(c2)CCN3C(C)=O)c1OCC | inactive | inactive | inactive | inactive | inactive | inactive | – | – | – | – |
| Cc1ccc(C(C)C)cc1OCC(=O)NC1CCCCCCC1 | inactive | inactive | – | inactive | – | – | – | -1.54% [at 17.1 µM, percent relative to cAMP agonist control] | -15.5% [at 30.8 µM] | -2.78% [at 30.8 µM] |
| Cc1sc2ncnc(N3CCCC(C)C3)c2c1C (stereo not given) | inactive | inactive | inactive | inactive | inactive | inactive | – | – | – | – |
| Cc1ccc(NC(=O)CSc2ncn[nH]2)cc1C | inactive | inactive | inactive | inactive | inactive | inactive | – | – | – | – |
| Cc1nc(-c2cccc(NC(=O)Cc3ccccc3)c2)cs1 | inactive | inactive | – | inactive | – | – | – | 1.14% [at 17.1 µM, percent relative to cAMP agonist control] | -17.6% [at 30.8 µM] | 2.08% [at 30.8 µM] |
| O=C(O)c1cc(S(=O)(=O)Nc2cc(Cl)ccc2Oc2ccccc2)ccc1O | 26.9 µM (active) | inactive | inactive | inactive | inactive | inactive | – | – | – | – |

| Structure (SMILES) | Potency [1] | Potency [2] | Potency [3] | Potency [4] | Potency [5] | Potency [6] | outcome [4] | activation [3] | activity change, negative = inhibition [5] | activation [6] |
| --- | --- | --- | --- | --- | --- | --- | --- | --- | --- | --- |
| CCOC(=O)c1c(CC(C)C)csc1N | inactive | inactive | inactive | inactive | inactive | inactive | – | – | – | – |
| COc1ccc(C2CC(=O)n3c(nc4ccccc43)S2)cc1OC (stereo not given) | inactive | inactive | – | inactive | – | – | – | 2.96% [at 17.1 µM, percent relative to cAMP agonist control] | 10.2% [at 30.8 µM] | 6.35% [at 30.8 µM] |
| CC(/C=C1\SC(=S)N(NS(=O)(=O)c2ccccc2)C1=O)=C\c1ccccc1 | 22.4 µM (active) | inactive | – | inactive | – | – | – | 7.93% [at 17.1 µM, percent relative to cAMP agonist control] | -10.4% [at 30.8 µM] | 7.68% [at 30.8 µM] |
| O=C1NC(=O)/C(=C/c2ccccn2)S1 | inactive | inactive | inactive | inactive | inactive | inactive | – | – | – | – |
| C[C@@H](c1ccccc1)N1Cc2ccccc2Oc2cc(Br)ccc2S1(=O)=O | inactive | inactive | inactive | 2.69 µM (active) | inactive | inactive | – | – | – | – |
| CC1CC(C)CN(C(=O)c2cccc(S(=O)(=O)Nc3cc(C(F)(F)F)ccc3Cl)c2)C1 (stereo not given) | 13.5 µM (active) | inactive | inactive | inactive | inactive | inactive | – | – | – | – |
| CC(C)(C(=O)N1CCC1(C)C(=O)NS(=O)(=O)c1ccccc1Cl)c1ccccc1 (stereo not given) | inactive | inactive | – | inactive | – | – | – | 3.96% [at 17.1 µM, percent relative to cAMP agonist control] | 0.723% [at 30.8 µM] | 1.99% [at 30.8 µM] |
| C/C(=N\NC(=O)c1cc(-c2cccc([N+](=O)[O-])c2)n[nH]1)c1ccccc1O | 26.9 µM (active) | inactive | inactive | inactive | inactive | inactive | – | – | – | – |
| O=C(COC(=O)c1cccc(-n2cnnn2)c1)c1ccc(F)cc1 | inactive | inactive | – | inactive | – | – | – | 8.21% [at 17.1 µM, percent relative to cAMP agonist control] | -3.01% [at 30.8 µM] | 4.41% [at 30.8 µM] |
| CC(=O)N1CCc2cc(Br)cc(S(=O)(=O)NCCCN(C)Cc3ccccc3)c21 | inactive | inactive | inactive | 23.9 µM (active) | inactive | inactive | – | – | – | – |
| O=C1c2ccccc2S(=O)(=O)c2cc(N3CCC4(CC3)OCCO4)ccc21 | inactive | inactive | inactive | 84.9 µM (active) | inactive | 14.1 µM (active) | – | – | – | – |
| Cc1ccc(Cl)cc1NC(=O)C(C)n1nc(-c2ccccc2)ccc1=O (stereo not given) | inactive | inactive | inactive | inactive | inactive | inactive | – | – | – | – |
| O=c1oc(-c2ccccc2)c(-c2ccccc2)c2ccccc12 | inactive | inactive | inactive | inactive | inactive | inactive | – | – | – | – |
| Fc1cccc(Cc2c(-c3ccccc3)nc3ccc(Cl)cn23)c1 | inactive | inactive | inactive | inactive | inactive | inactive | – | – | – | – |
| COc1ccc(C(=O)Nc2cc(OC)c(Cl)cc2OC)cc1 | inactive | inactive | – | inactive | – | – | – | 4.3% [at 17.1 µM, percent relative to cAMP agonist control] | -12.1% [at 30.8 µM] | 10.3% [at 30.8 µM] |
| O=[N+]([O-])c1cc([N+](=O)[O-])c2oc(-c3ccccc3)c(Br)c2c1O | 2.69 µM (active) | inactive | inactive | 3.01 µM (active) | inactive | inactive | – | – | – | – |
| O=C(CNC(=O)c1sc2ccccc2c1Cl)Nc1ccccc1F | inactive | inactive | – | inactive | – | – | – | 11.8% [at 17.1 µM, percent relative to cAMP agonist control] | -19.6% [at 30.8 µM] | 2.6% [at 30.8 µM] |
| Oc1ccc(NCc2cccs2)cc1 | inactive | inactive | – | inactive | – | – | – | 14.6% [at 17.1 µM, percent relative to cAMP agonist control] | 0.945% [at 30.8 µM] | 21.5% [at 30.8 µM] |
| Cc1ccc(/C=C/C(=O)c2ccccc(=O)c2O)c(C)c1 | 44.7 µM (active) | inactive | – | inactive | – | – | – | 1.7% [at 17.1 µM, percent relative to cAMP agonist control] | 12.3% [at 30.8 µM] | 23.8% [at 30.8 µM] |
| CCc1nnc(NC(=O)c2cc(-c3ccco3)nc3ccccc23)s1 | 21.3 µM (active) | inactive | inactive | inactive | inactive | inactive | – | – | – | – |
